Screening data deposited in PubChem by National Center for Advancing Translational Sciences (NCATS).
BAZ2B inh: blocks human BAZ2B. 360,000 compounds, 4.4% hits. Q9UIF8. Potency, µM (titrated, usually from 114 µM), inactives show at the top dose activity change, negative = inhibition, actives largely listed as inhibitors. AID 504333. AlphaScreen BAZ2B-H3K14Ac peptide displacement; further: on the % scale 0 is the no-effect control and ±100 the full control effect; nearly all actives have a fitted effect of over 60% in size
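AlphaScreen displacement: compounds (up to 110uM) incubated 30 min at room temperature with a preformed 50 nM BAZ2B/50 nM biotinylated H3K14Ac peptide complex in PBS pH 7.4 with Tween-20. Donor and acceptor beads at 10 ug/mL final added, 20 min light-protected before reading.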
JMJD2A Tudor inh: JMJD2A Tudor domain (human) inhibition; AlphaScreen JMJD2A-Tudor / H3K4me3 peptide binding; Potency, µM (top dose mostly 114 µM), inactives show top-dose activity change, negative = inhibition, actives largely listed as inhibitors; O75164; 390,000 compounds, 4.4% hits; further: on the % scale 0 is the no-effect control and ±100 the full control effect; nearly all actives have a fitted effect of over 50% in size
Target sequence (O75164 whole entry, looked up, the tested form may be a part): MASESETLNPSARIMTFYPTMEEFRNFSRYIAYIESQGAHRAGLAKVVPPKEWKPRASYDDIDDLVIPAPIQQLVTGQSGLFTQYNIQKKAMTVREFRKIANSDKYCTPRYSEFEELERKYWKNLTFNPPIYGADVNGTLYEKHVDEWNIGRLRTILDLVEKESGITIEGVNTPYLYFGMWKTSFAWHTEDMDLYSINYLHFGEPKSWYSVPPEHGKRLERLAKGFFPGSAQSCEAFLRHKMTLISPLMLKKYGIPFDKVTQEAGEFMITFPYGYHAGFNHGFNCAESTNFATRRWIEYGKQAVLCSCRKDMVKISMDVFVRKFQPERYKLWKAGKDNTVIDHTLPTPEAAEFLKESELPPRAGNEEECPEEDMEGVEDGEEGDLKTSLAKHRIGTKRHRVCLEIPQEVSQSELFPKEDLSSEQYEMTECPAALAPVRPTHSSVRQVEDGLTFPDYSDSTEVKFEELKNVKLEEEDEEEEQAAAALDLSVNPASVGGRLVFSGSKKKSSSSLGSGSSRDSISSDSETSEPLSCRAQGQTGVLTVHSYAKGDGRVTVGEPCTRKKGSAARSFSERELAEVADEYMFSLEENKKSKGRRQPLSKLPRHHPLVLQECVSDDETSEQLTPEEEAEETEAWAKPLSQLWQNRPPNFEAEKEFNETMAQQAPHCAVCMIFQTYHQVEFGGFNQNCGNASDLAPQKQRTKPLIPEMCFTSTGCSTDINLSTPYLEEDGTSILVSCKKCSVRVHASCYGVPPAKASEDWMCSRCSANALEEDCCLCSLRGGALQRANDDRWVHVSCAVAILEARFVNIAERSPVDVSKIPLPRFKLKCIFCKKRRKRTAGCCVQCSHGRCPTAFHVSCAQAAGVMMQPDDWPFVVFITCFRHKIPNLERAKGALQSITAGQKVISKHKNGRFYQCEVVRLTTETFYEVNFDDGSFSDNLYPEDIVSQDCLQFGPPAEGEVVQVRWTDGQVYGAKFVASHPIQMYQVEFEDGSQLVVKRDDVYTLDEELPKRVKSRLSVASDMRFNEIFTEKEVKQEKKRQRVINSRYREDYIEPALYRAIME
HP1b chromo inh: blocks HP1-beta chromodomain binding to methylated histone tails; AlphaScreen HP1-beta / biotin-H3K9me3 peptide binding; Potency, µM (highest dose often 114 µM), for the others: at the top dose activity change, negative = inhibition, usual class: inhibitors; 390,000 compounds, 0.56% hits; AID 540317; further: nearly all actives have a fitted effect of over 70% in size
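AlphaScreen: HP1-beta (50 nM) preformed 30 min with biotin-H3(1-18)K9me3 peptide (50 nM) in PBS pH 7.4, 0.01% Tween-20. Compound added for 30 min at RT, then streptavidin donor/nickel chelate acceptor beads (10 ug/mL) for 30 min.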
GLS inhibitor: blocks human kidney-isoform glutaminase activity | O94925 | GLS enzymatic activity, qHTS titration | Potency, µM (highest dose often 45.5 µM), inactives show top-dose activity change, negative = inhibition, most hits filed as inhibitors | 410,000 compounds, 0.21% hits; further: on the % scale 0 is the no-effect control and ±100 the full control effect
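hKGA in 45 mM KH2PO4 (pH 8.2), 0.02% Tween-20 with compound, then 1mM L-Glutamine (stock as added) plus glutamate oxidase/HRP/Amplex red coupling mix. Fluorescence read initially and after 30 min at RT; signal change reflects glutamate formation.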
G9a block: blocks human histone lysine methyltransferase G9a; Q96KQ7; G9a H3K9 monomethylation, AlphaScreen, 2 h; Potency, µM (doses to about 102 µM), for inactives: at the highest dose activity, negative = inhibition, actives largely listed as inhibitors; 350,000 compounds, 8.8% hits; further: on the % scale 0 is the no-effect control and ±100 the full control effect; nearly all actives have a fitted effect of over 75% in size
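Step 1: enzyme (final 20 nM) with compound, 15 min RT. Step 2: substrate peptide 500 nM and SAM 20 uM, 2 h RT. Step 3: anti-H3K9me1 antibody and AlphaScreen beads, 10 min, then plate read.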
An asterisk follows results filed as active; ? = inconclusive; . = not tested or not shown; [ ] = remark or other dose. In the library only some 10% were active in any assay of this set; here they are far more common. The call rests on the fitted dose curve; in most records, active means well fitted curve in the direction sought with a large enough effect; inconclusive means small, poorly fitted or top-dose-only effect, or another doubt; inactive means no such curve, though single readings can be large; an effect the other way counts as inactive or inconclusive. Potency means the concentration at half of the fitted maximal effect.

SMILES	BAZ2B inh	JMJD2A Tudor inh	HP1b chromo inh	GLS inhibitor	G9a block
Cc1cc(C)c2sc(NNC(=O)c3ccc(S(=O)(=O)N4CCc5ccccc5C4)cc3)nc2c1	5.62µM*	3.55µM*	5.2%	21.6%	?
COC(=O)C1=C(O)/C(=C\c2ccc(CNS(=O)(=O)c3ccc(Cl)cc3)o2)N=C1C	?	-25.3%	-2.1%	3.2%	12.6µM*
NC(=O)[C@H]1CC2(CC(c3cccc(NC(=O)[C@H]4CCC(=O)N4)c3)=NO2)CN1C(=O)CC(c1ccccc1)c1ccccc1 (some centres undefined)	-23.9%	-31.7%	14.7%	0.1%	13.6%[59 µM]
COC(=O)C1=C(C)NC2=C(C(=O)c3ccccc32)C1c1cccc(OC)c1 (centres undefined)	-36.9%	-22.9%	-1.8%	4.7%	50.1µM*
S=c1[nH]ccn1CCc1ccccc1	27.1%	?	-28.0%	-0.3%	10µM*
C/C(CCc1ccc2c(c1)OCO2)=N\N=C(/N)SC1CC(=O)N(c2ccccc2F)C1=O (centres undefined)	15.8µM*	-10.2%	24.3%	7.7%	33.5%[0.501 µM]
COc1cccc(C2C(=O)c3ccccc3C2=O)c1	-28.2%	2.2%	25.8%	-10.1%	50.1µM*
O=C(c1ccccc1Oc1ccccc1)N1CCN(c2ccccc2)CC1	9.8%	-35.7%	-24.3%	7.3%	39.8µM*
CC(=O)c1ccc(NC(=O)c2cc(-c3ccc(Cl)c(Cl)c3)on2)cc1	2.5%	8.9%	28.1%	0.9%	7.3%[59 µM]
COc1ccc(C(=O)NC(=S)NNC(=O)c2ccc(O)cc2)cc1[N+](=O)[O-]	5.8%	-18.4%	6.1%	-14.0%	31.6µM*
CCc1ccc(NC(=O)c2cc(-c3ccc(OC)cc3)on2)cc1	56.2µM*	-22.4%	24.6%	9.5%	-10.7%
CCOC(=O)CCCSc1nnc(CCCCCN2C(=O)c3cccc4cccc(c34)C2=O)o1	-1.0%	-11.5%	37.8%	1.9%	31.8%[59 µM]
CCCCCCCCN[C@@H](C)[C@H](O)c1ccc(SC(C)C)cc1	.	.	.	.	8.5%[21.5 µM]
c1ccc(-n2cnc3ccccc32)cc1	12.4%	5.2%	52.3%	4.1%	4.7%
CCCCCN1CN(S(=O)(=O)c2cccs2)c2nc3ccccc3nc21	-2.4%	-19.7%	24.5%	-0.8%	28.2µM*
Cc1ccccc1NC(=O)CN(C)S(=O)(=O)c1cccc2nsnc12	6.4%	-11.5%	-8.3%	-8.7%	7.7%[59 µM]
Cc1ccc2nc(NC(=O)CN(C)S(=O)(=O)c3ccc(Br)s3)sc2c1	-22.9%	-22.9%	19.0%	5.7%	-5.3%[12.7 µM]
COC(=O)CCCn1cc(CN2CC(N3CCN(CCN(C)C)CC3)CS2(=O)=O)nn1 (centres undefined)	.	.	.	4.0%	.
O=C(CSc1nnc(C2CC2)n1Cc1ccccc1)N1CCNC1=O	.	-9.0%	22.9%	-4.2%	.
CCn1c(=O)n(-c2ccc(F)c(Cl)c2)c(=O)c2sc3ccccc3c21	-11.2%	-4.6%	29.0%	11.6%	6.0%[59 µM]
CCc1ccc2oc(-c3cc(N)ccc3Cl)nc2c1	?	-4.7%	7.4%	2.5%	-20.2%[12.7 µM]
Cc1ccc(S(=O)(=O)N2CN(Cc3ccco3)c3nc4ccccc4nc32)cc1	-27.6%	?	10.3%	14.1%	31.6µM*
CCOc1cc(NC(=O)c2ccccn2)c(OCC)cc1NC(=O)CC(C)C	7.0%	20µM*	-9.9%	25.9%	11.1%[59 µM]
Cc1ccc(S(=O)(=O)N2CCOCC2)cc1C(=O)NCCN1C(=O)S/C(=C\c2ccccc2Cl)C1=O	-4.9%	-11.3%[57.1 µM]	8.4%	3.5%	-10.4%[59 µM]
CC1(C)CC(=O)C2=C(C1)Nc1ccccc1NC2c1ccc(F)cc1 (centres undefined)	-4.6%	-18.5%	22.9%	17.9%	13.3%
SMILES	BAZ2B inh	JMJD2A Tudor inh	HP1b chromo inh	GLS inhibitor	G9a block
COc1ccccc1-c1ccc2ncnc(Nc3ccccc3)c2c1	.	.	.	.	-39.2%[0.501 µM]
C[C@H](CO)N1C[C@H](C)[C@@H](CN(C)C(=O)CN2CCOCC2)Oc2ncc(-c3cncnc3)cc2C1=O	.	.	.	-3.7%	.
O=C(Nc1ccc(N2CCOCC2)cc1)c1csc([C@H]2C[C@H](O)[C@@H](CO)O2)n1	.	.	.	35.7%	.
Cc1ccccc1N(C(=O)c1snc(C(N)=O)c1N)C(C(=O)NC1CCCC1)c1ccco1 (centres undefined)	-4.9%	-11.6%	14.1%	-1.8%	7.4%
CCOC(=O)[C@]12CCCC=C1N(Cc1ccc3c(c1)OCO3)C(=O)[C@H](CC(=O)NCCC(C)C)C2	.	.	.	1.6%	.
CCOc1ccc(/C=C2\SC(=O)N(c3ccc(O)cc3)C2=O)cc1OC	-12.3%	-8.9%	36.7%	2.7%	16.9%
C=CCN1C(=O)/C(=C2/C(=O)N(CC(=O)O)c3ccccc32)S/C1=N/c1nccs1	12.6µM*	.	.	.	1.2%[2.33 µM]
COc1cccc(N(CC(=O)N2CCN(c3ccccc3OC)CC2)S(C)(=O)=O)c1	4.5%	-7.2%	16.9%	-0.4%	79.4µM*
CC(=O)Nc1ccc(S(=O)(=O)NNC(=O)COc2ccc(Cl)cc2Cl)cc1	-16.9%	-16.8%	32.8%	-0.1%	50.1µM*
COc1ccc(-c2noc(CSc3nnc(-c4ccncc4)n3-c3ccc(C)cc3)n2)cc1OC	-2.2%	-33.7%	37.5%	3.1%	-2.7%[59 µM]
Cc1nc(SCC(=O)Nc2ccc3[nH]c(=O)[nH]c3c2)nc(C)c1C	.	?	32.1%	-2.7%	.
OCCN(Cc1ccccc1)Cc1cccc(C(F)(F)F)c1	?	7.94µM*	?	4.3%	17.8µM*
CC(=O)Nc1ccc(OCC(=O)N2CCC(Cc3ccccc3)CC2)cc1	-15.9%	-11.7%	6.1%	0.6%	2.4%
CC1CCCCN1C(=O)CNCc1ccc(F)cc1 (centres undefined)	79.4µM*	3.16µM*	?	14.6%	?
O=c1[nH]c2ccc(NCc3ccccc3F)cc2[nH]1	?	?	-0.6%	0.9%	17.8µM*
O=C(O)Cc1c[nH]c2ccccc12	.	-29.9%	0.9%	21.4%	.
COC(=O)COc1cc(OCC(=O)OC)c2c(C)c(Cl)c(=O)oc2c1	-12.1%	-9.2%	19.5%	2.4%	10µM*
COc1ccc(NC(=O)Nc2ccc(Cc3ccncc3)cc2)c(OC)c1	50.1µM*	?	?	9.2%	?
c1cncc(CNCc2ccco2)c1	70.8µM*	-13.7%	7.4%	-6.2%	?
Cc1nn(CC(=O)NC2(C)CCS(=O)(=O)C2)c(C)c1S(=O)(=O)N(C)C (centres undefined)	.	-7.4%	28.5%	0.4%	.
CN(C)CCN(C(=O)CCS(=O)(=O)c1ccccc1)c1nc2c(F)cccc2s1	-26.3%	-19.6%	41.7%	-11.9%	28.2µM*
Cc1ccc(-c2nnc(SCC(=O)Nc3cccnc3Cl)n2N)cc1	.	-4.8%	53.9%	-5.6%	.
O=c1[nH]c(-c2ccccn2)nc(C(F)(F)F)c1Br	28.2µM*	17.8µM*	1.5%	4.4%	14.2%
Cc1cccc(N2C(=O)C=CC2=O)c1	.	20µM*	?	8.3%	.
